Reference: PubChem BioAssay (NCATS)
Inconclusive results are not listed. Calls of active or inactive are those of the source. Calls follow the shape of the dose curve; as a rule, active = well fitted inhibition curve with a large enough effect; inconclusive = small, poorly fitted or top-dose-only effect; inactive = flat fitted curve, though single readings scatter.

Legend:
Test in all cases: qHTS profiling for inhibitors of Plasmodium falciparum proliferation (AID 504749); also: nearly all actives have a fitted effect of over 60% in size
Conditions in all cases: P. falciparum in erythrocytes, SYBR Green DNA, 72 h; series mostly up to 28.7 µM
P94_40 = test system: P94_40
Procedure, shortened: (§1)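 Fluorescence of SYBR Green-bound parasite DNA, read at 485/535 nm, served as the growth measure. Infected erythrocytes were cultured with compound 72 h; artemisinin (0.29 uM) and DMSO wells defined the normalization range.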

PC49 = test system: PC49
Procedure, shortened: as §1

TAB109 = test system: TAB109
Procedure, shortened: as §1

TAB113 = test system: TAB113
Procedure, shortened: as §1

TAB165 = test system: TAB165
Procedure, shortened: as §1

PAD = test system: PAD
Procedure, shortened: as §1

PC26 = test system: PC26
Procedure, shortened: as §1

SC27B = test system: SC27B
Procedure, shortened: as §1

PC15 = test system: PC15
Procedure, shortened: as §1

Measured: Potency
Potency is read from the fitted curve at half-maximal effect.

CN(C)C(=O)Nc1ccc(Cl)c(Cl)c1
active: PC49 3.55 µM
inactive: P94_40 | TAB109 | TAB113 | TAB165

CN(C)CCOC(c1ccc(Cl)cc1)c1ccccn1 (stereo not drawn)
inactive: PAD | PC26 | TAB113

CN1CCN(CCC(=O)N2c3ccccc3Sc3ccc(C(F)(F)F)cc32)CC1
inactive: P94_40 | SC27B | TAB113

O=C(NC1CCN(CCc2c[nH]c3ccccc23)CC1)c1ccccc1
inactive: PAD | SC27B | TAB113 | TAB165

NCc1ccccc1Sc1ccccc1CO
inactive: PC49 | SC27B | TAB113

CN1CCN(c2cc3c(cc2F)c(=O)c(C(=O)O)cn3-c2ccc(F)cc2)CC1
not listed: P94_40 | TAB109
inactive: all other assays above

COc1cc([C@H]2Oc3cc([C@H]4Oc5cc(O)cc(O)c5C(=O)[C@@H]4O)ccc3O[C@@H]2CO)ccc1O
inactive: PC49 | TAB109

Cc1cc(CC(=O)O)c(C)n1-c1ccc(Cl)cc1
inactive: PC15 | TAB109
active: TAB165 14.1 µM

CN1CCN(C2=Nc3cc(F)ccc3Cc3ccccc32)CC1
inactive: PC15 | PC26 | PC49 | TAB109 | TAB113

OC1C(O)C(O)C(O)C(O)C1O (stereo not drawn)
inactive: all assays above

COc1ccc(C(=O)c2ccccc2)c(O)c1
inactive: P94_40 | PC49

CC1CCc2c(N3CCC(O)CC3)c(F)cc3c(=O)c(C(=O)O)cn1c23 (stereo not drawn)
inactive: PAD | PC15 | PC26 | PC49

N/C(=N\N=C\c1ccc(Cl)cc1)N/N=C/c1ccc(Cl)cc1
active: SC27B 12.6 µM | TAB109 6.31 µM | TAB165 3.98 µM
inactive: PC26 | PC49

NCCNc1cccc2ccccc12
not listed: TAB113 | SC27B
inactive: all other assays above

CN(C)CCN1C(=O)c2ccccc2N(C)c2ccccc21
inactive: PAD | PC15

NC1CCN(c2nc3c(cc2F)c(=O)c(C(=O)O)cn3-c2ccc(F)cc2F)C1 (stereo not drawn)
inactive: PAD | PC15 | PC26 | SC27B

COc1cc(O)c(C(=O)c2ccccc2)cc1S(=O)(=O)O
inactive: PC49 | SC27B

CC(=O)O[C@H]1C[C@@H]2CC[C@@H]3[C@H](CC[C@@]4(C)[C@H]3C[C@H]([N+]3(C)CCCCC3)[C@@H]4OC(C)=O)[C@@]2(C)C[C@@H]1N1CCCCC1
not listed: P94_40 | TAB109 | TAB165
inactive: all other assays above

O=C(O)CCc1nc2ccccc2[nH]1
active: PC49 0.01 µM | TAB165 7.94 µM
inactive: PC15 | TAB109

CN1CCN(C2=Nc3ccccc3Sc3ccc(Cl)cc32)CC1
inactive: PC15 | PC49

CC(C)[N+](C)(C)CC(O)COc1cccc2ccccc12 (stereo not drawn)
not listed: P94_40 | TAB109 | TAB165
inactive: all other assays above

CN1CCN(c2c(F)cc3c(=O)c(C(=O)O)cn4c3c2SCC4)CC1
inactive: PC15 | PC26 | PC49 | SC27B | TAB113

O=C(CCN1CCN2CCCC2C1)N1c2ccccc2Sc2ccc(Cl)cc21 (stereo not drawn)
inactive: TAB113

CN1CCC[C@@H]1CCO[C@](C)(c1ccccc1)c1ccc(Cl)cc1
inactive: P94_40 | PAD | PC26 | SC27B | TAB113

COC(=O)C(c1ccccc1Cl)N1CCc2sccc2C1 (stereo not drawn)
inactive: PC15 | PC49

CCCCCCCCCCCCOCCOCCOCCOCCOCCOCCOCCOCCOCCO
inactive: PC26 | PC49

NC(=O)C1(N2CCCCC2)CCN(CCCC(=O)c2ccc(F)cc2)CC1
not listed: TAB109 | TAB113
inactive: all other assays above

O=S(c1cc(Cl)cc(Cl)c1O)c1cc(Cl)cc(Cl)c1O
inactive: PC15
active: PC49 0.398 µM | TAB165 0.355 µM

CCN(CC)CCOc1ccccc1C(=O)CCc1ccccc1
inactive: PAD | PC49 | TAB113

CO[C@]12C[C@@H](COC(=O)c3cncc(Br)c3)CN(C)[C@@H]1Cc1cn(C)c3cccc2c13
inactive: PC49 | SC27B | TAB113

CCN(CC)CCOC(=O)C1(c2ccccc2)CCCC1
active: TAB113 0.005 µM
not listed: PC49 | PC15
inactive: all other assays above

CN1CCC(OC(c2ccccc2)c2ccccc2)CC1
inactive: PAD | SC27B

Cc1cc2c(OCC(CNC(C)(C)C)OC(=O)c3ccccc3)cccc2[nH]1 (stereo not drawn)
not listed: P94_40 | TAB109 | TAB165
inactive: all other assays above

COc1ccc(C(Cl)=C(c2ccc(OC)cc2)c2ccc(OC)cc2)cc1
active: P94_40 11.2 µM | TAB109 3.55 µM | TAB165 2.51 µM
inactive: PC15 | PC26

Cc1ccc2c(Br)cc(Br)c(O)c2n1
inactive: PC15
active: SC27B 11.2 µM | TAB113 12.6 µM | TAB165 6.31 µM

CNCCCCOc1ccccc1Cc1ccccc1
active: PC49 5.01 µM | TAB109 4.47 µM

OC(C#CCN1CCCC1)(c1ccccc1)c1ccccc1
inactive: PC15
active: TAB165 11.2 µM

CN(Cc1ccc(C(C)(C)C)cc1)Cc1cccc2ccccc12
not listed: P94_40 | TAB113 | TAB165
inactive: all other assays above
